According to PubChem BioAssay:
Values without a mark were called inactive. The source made the active and inactive calls. Unless noted, no stated cut-off is given here; in the data, active means inhibition above about 25%; inactive means the rest.

How the values were obtained:
[1] = molecular target: Nuclear receptor coactivator 1 (Homo sapiens) (UniProt Q15788); assay: NCOA1 GAL4-fusion reporter inhibition – cell-based, luminescence, quadruplicate, confirmation (AID 588820;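 active means mean inhibition above 46.68%, the untreated control wells mean plus 3 SD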;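 further: 0% = DMSO wells and 100% = gossypol 36 µM treated wells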); settings: HEK293 GAL4-SRC1 luciferase reporter, at 3.6 µM, active compounds read high
Chain of Nuclear receptor coactivator 1 (Homo sapiens) (Q15788 whole entry, looked up, the tested form may be a part): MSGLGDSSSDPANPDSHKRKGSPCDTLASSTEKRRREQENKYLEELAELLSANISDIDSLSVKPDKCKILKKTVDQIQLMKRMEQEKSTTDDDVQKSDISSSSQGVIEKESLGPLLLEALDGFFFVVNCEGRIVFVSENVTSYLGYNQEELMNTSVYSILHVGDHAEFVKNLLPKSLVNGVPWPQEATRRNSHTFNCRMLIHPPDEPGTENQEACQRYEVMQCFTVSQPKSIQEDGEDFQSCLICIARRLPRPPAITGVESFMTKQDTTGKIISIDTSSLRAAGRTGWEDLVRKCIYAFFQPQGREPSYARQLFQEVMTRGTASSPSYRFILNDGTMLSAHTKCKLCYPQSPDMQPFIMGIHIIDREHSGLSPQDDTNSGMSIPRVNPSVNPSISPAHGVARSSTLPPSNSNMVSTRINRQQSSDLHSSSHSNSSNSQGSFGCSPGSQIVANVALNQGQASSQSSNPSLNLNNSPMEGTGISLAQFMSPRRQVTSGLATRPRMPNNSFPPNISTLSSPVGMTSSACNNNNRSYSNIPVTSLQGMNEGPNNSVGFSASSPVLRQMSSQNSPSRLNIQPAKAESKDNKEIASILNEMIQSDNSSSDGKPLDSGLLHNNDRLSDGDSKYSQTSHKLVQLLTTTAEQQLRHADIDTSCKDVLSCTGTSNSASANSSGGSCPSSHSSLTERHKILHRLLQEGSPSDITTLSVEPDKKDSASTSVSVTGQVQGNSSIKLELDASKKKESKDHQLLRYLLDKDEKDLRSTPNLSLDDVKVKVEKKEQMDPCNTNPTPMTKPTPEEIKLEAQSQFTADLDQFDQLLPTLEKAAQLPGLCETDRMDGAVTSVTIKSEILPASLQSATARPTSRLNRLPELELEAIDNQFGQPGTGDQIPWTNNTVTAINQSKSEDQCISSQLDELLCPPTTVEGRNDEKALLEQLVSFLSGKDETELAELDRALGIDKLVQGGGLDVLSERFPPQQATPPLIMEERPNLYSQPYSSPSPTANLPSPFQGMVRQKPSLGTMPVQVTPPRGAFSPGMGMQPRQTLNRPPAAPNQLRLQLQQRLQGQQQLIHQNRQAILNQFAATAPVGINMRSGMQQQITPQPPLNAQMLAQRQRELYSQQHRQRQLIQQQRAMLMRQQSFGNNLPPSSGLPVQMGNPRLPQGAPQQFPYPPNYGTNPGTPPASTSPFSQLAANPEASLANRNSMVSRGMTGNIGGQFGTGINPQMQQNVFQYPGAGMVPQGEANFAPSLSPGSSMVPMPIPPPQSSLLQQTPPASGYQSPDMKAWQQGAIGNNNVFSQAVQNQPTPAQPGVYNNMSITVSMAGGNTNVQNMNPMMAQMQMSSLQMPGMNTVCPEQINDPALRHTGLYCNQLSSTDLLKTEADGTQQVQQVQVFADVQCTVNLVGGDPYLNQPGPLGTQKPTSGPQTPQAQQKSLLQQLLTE

[2] = repression of VP16-driven luciferase reporter – cell-based, luminescence, high throughput, counter-screen for SRC1 inhibitor project (AID 588824); settings: cell-based VP16 transactivation luciferase luminescence; at 3.6 µM; active compounds read high

Row | Compound | inhibition [1] | inhibition [2]
1 | Cc1cc(OC(C)C(=O)Nc2ccncc2)ccc1Cl (stereo not given) | -0.51% | 7.56%
2 | COc1ccc(C(=O)Nc2ccc(-c3ccc(C)o3)cc2)cc1S(=O)(=O)N1CCOCC1 | -16.1% | 22.2%
3 | O=c1[nH]cnc2sc3c(c12)CCCC3 | 10.8% | 11.2%
4 | CN(Cc1ccccc1)C(=O)c1ccc(NC(=O)C2CCCN(C(=O)OC(C)(C)C)C2)cc1 (stereo not given) | -1.28% | 8.32%
5 | CCN1CCN(c2ccc(S(=O)(=O)N3CCCCC3)cc2NC(=O)/C=C/c2cc(OC)ccc2OC)CC1 | -0.69% | 7.17%
6 | O=C(CSc1nc2[nH]ncc2c(=O)[nH]1)N1CCCCC1 | -8.66% | -6.86%
7 | COc1ccc(S(=O)(=O)Nc2ccccc2C(=O)N2CCCC2)cc1OC | -5.26% | -1.42%
8 | COc1ccc(C(=O)n2cc(C(=O)c3cc(C)ccc3O)cn2)cc1OC | -3.44% | -0.92%
9 | Cc1ccc(NC(=O)c2cc(=O)c3ccccc3o2)cc1S(=O)(=O)N1CCCCC1 | -9.96% | 7.05%
10 | CCN(c1ccccc1)S(=O)(=O)c1cc(C(=O)Nc2ccc(Br)cc2)ccc1F | 16.9% | 23.2%
11 | Cc1ccc(O)c(C(=O)c2cnn(C(=O)COc3ccc(Cl)cc3)c2)c1 | 23.6% | 4.05%
12 | CCOC(=O)c1c(CN(CC)CC)n(C)c2cc(Br)c(O)cc12 | 6.72% | 2.67%
13 | Cc1cc(Br)cn2c(Cc3ccsc3)c(-c3ccc(F)cc3)nc12 | 6.68% | -0.27%
14 | CC(=O)c1cn(CC(=O)Nc2cccc(C)c2C)c2ccccc12 | -15.8% | 13%
15 | CC(=O)Nc1sc2c(c1-c1nc3ccccc3s1)CCN(C(C)C)C2 | -147% | 59.3% (active)
16 | O=[N+]([O-])c1ccc(CSc2ccc(S(=O)(=O)N3CCOCC3)cn2)cc1 | -7.09% | 0.46%
17 | Cc1cc(C)c(Nc2cc(S(=O)(=O)O)c(N)c3c2C(=O)c2ccccc2C3=O)c(C)c1 | 9.3% | 8.52%
18 | CC(CC(=O)Nc1ccc(Cl)c(S(=O)(=O)N2CCOCC2)c1)c1ccccc1 (stereo not given) | 1.13% | 38.6% (active)
19 | Cc1nc2ccccc2c(N)c1C(=O)/C=C/c1ccccc1 | 28.7% | 31.6% (active)
20 | COc1ccc(CCNC(=O)C(=O)NCC2CCCN2S(=O)(=O)c2ccccc2)cc1OC (stereo not given) | -20.3% | -7.77%
21 | NC(=O)c1ccc(N2CCN(S(=O)(=O)c3ccccc3)CC2)c([N+](=O)[O-])c1 | -20.8% | 31.9% (active)
22 | CCC(C)C(=O)Nc1nc(C)c(-c2csc(Nc3cc(Cl)ccc3OC)n2)s1 (stereo not given) | -14.5% | -1.24%

Row | Compound | inhibition [1] | inhibition [2]
23 | COc1ccc(C(=O)Nc2ccc(N3CCCCCC3)cc2)cc1S(=O)(=O)N1CCOCC1 | -2.46% | 18.2%
24 | COc1ccc(NS(=O)(=O)c2cc(NC(=O)CC(C)(C)C)ccc2N2CCCC2)cc1 | -10.7% | -1.18%
25 | COc1cc(-c2cnc3c(NC(C)=O)cc(-c4ccc(N5CCN(C)CC5)cc4)cn23)cc(OC)c1OC | -17.8% | -18.2%
26 | COc1cc(S(=O)(=O)NCc2ccccc2Cl)ccc1-n1cnnn1 | -9.68% | -5.92%
27 | O=S(=O)(NCc1ccncc1)c1ccc(Br)s1 | -15.5% | 28.8% (active)
28 | COc1cc2c(cc1OC)C(NC(=O)C(F)(F)F)CNC2=O (stereo not given) | 45.5% | 22.3%
29 | CCOc1ccc(NC(=S)N2CCC(NC(=O)c3ccco3)CC2)cc1 | -7.01% | -4.78%
30 | COC(=O)c1cc2ccccn2c2c(C(=O)OC)c(C(=O)OC)cc1-2 | -58.3% | -27.2%
31 | O=C1CSc2ccc(S(=O)(=O)NCc3ccccc3)cc2N1 | -4.74% | -9.61%
32 | Cc1ccc2nc(NC(=O)CCCC(=O)O)sc2c1 | 45.4% | 37.5% (active)
33 | c1ccc2c(c1)CCN(c1nc3cc4c(cc3s1)OCCO4)C2 | -22.2% | 2.93%
34 | COc1cc2c(cc1OC)C(C)N(C(=O)c1cc3ccccc3o1)CC2 (stereo not given) | -4.6% | 2.25%
35 | COc1ccc2cc(/C=N/NC(=O)c3ccc(CN(c4ccc(C)c(C)c4)S(C)(=O)=O)cc3)c(Cl)nc2c1 | -4.08% | 20.7%
36 | O=C(CSc1nc(C2CC2)nc2ccccc12)Nc1cccc(O)c1 | -0.77% | 1.43%
37 | COc1cccc(-c2cc(C(=O)Nc3cc(C)n(Cc4ccc(Cl)cc4)n3)no2)c1 | 1.04% | 18.9%
38 | O=C1CC2(CCCC2)CC(=O)N1CCCCN1CCN(c2ncccn2)CC1 | 0.34% | 2.87%
39 | COc1ccc(NC(=O)CN(C)C(=O)c2ccc(N3CCCCC3)c([N+](=O)[O-])c2)cc1 | -5.37% | -5.37%
40 | CCCc1cc(=O)oc2cc(O[C@@H]3O[C@H](CO)[C@@H](O)[C@H](O)[C@H]3O)ccc12 | -9.52% | -11.7%
41 | CC(C)N1C(=O)/C(=C\c2nc3ccccc3c(=O)n2-c2ccccc2)c2ccccc21 | 7.4% | 24.2%
42 | C=CCSc1nnc(-c2cc(C(C)(C)C)nn2Cc2ccc(F)cc2)n1C | 1.92% | 4.7%
43 | COc1cccc(C=NNC(=O)c2ccncc2)c1O | 7.89% | 10.7%
44 | O=C1C2C3C=CC(C3)C2C(=O)N1CN(Cc1ccccc1)CN1C(=O)C2C3C=CC(C3)C2C1=O (stereo not given) | -20.9% | -14.3%

Row | Compound | inhibition [1] | inhibition [2]
45 | Cc1cc(C)n(-c2ccc(C(=O)Nc3ccc(C)c(S(=O)(=O)N4CCOCC4)c3)cc2)n1 | 0.36% | -1.58%
46 | O=C(NCCC(=O)N1CCCC(C(F)(F)F)C1)c1ccc(Br)cc1 (stereo not given) | -7.52% | -9.82%
47 | COc1ccc(CCC(C)NCc2cc(OC)cc(OC)c2)cc1 (stereo not given) | -28.3% | -6.4%
48 | COc1cccc(NC(=O)CN(C)CC(=O)Nc2ccc(Cl)cc2[N+](=O)[O-])c1 | 26.6% | 14.7%
49 | Cc1ccc(NC(=O)CN(C(=O)N2CCN(C)CC2)S(=O)(=O)c2ccc(C)cc2)cc1 | -4.36% | -2.41%
50 | COC(=O)C(=N/Nc1ccccc1C(=O)OC)/C(C)=N/O | -2.93% | -4.44%
51 | COc1ccccc1CN(Cc1nc2ccccc2c(=O)[nH]1)S(=O)(=O)c1ccc2ccccc2c1 | -20.3% | -11.3%
52 | Cc1oc(-c2ccc(Cl)cc2)nc1CS(=O)CC(=O)NCCCN1CCN(Cc2ccccc2)CC1 (stereo not given) | -11% | 27.4% (active)
53 | NS(=O)(=O)c1ccc(NC(=O)c2cccc3cc4ccccc4nc23)cc1 | -13.3% | 9.91%
54 | COCCOc1ccc(C(F)(F)F)cc1NC(=O)c1ccc(C(F)(F)F)cc1 | 6.49% | 3.69%
55 | CCCCCC(=O)N1CCN(S(=O)(=O)c2ccc3c(c2)OCCO3)CC1 | -2.33% | -1.65%
56 | O=C(c1ccccc1)c1sc(Nc2ccc3c(c2)OCO3)nc1-c1ccccc1 | 13.9% | 18.1%
57 | COc1cc(C=C2CCCC(=Cc3ccc(OCC4CO4)c(OC)c3)C2=O)ccc1OCC1CO1 (stereo not given) | -119% | 9.37%
58 | COc1ccc(CC(=O)Nc2ccc3c(c2)CCC3)cc1OC | 10.1% | 2.91%
59 | Cc1ccc(C(=O)NC2CCCc3c2cnn3-c2ccc(F)cc2F)cn1 (stereo not given) | -17.5% | 27.2% (active)
60 | COc1cc(C)c(/C=C(\C#N)C(=O)Nc2ccc(C)cc2)cc1C(C)C | -24% | 0.73%
61 | Fc1cccc(CSc2nnc3ccc(-c4ccncc4)nn23)c1 | 21.7% | 9.73%
62 | COC(=O)c1cccc(NC(=O)c2ccc[n+]([O-])c2)c1 | -21.8% | 4.7%
63 | COc1ccc(CCNc2ncnc3c2[nH]c2cc(OC)c(OC)cc23)cc1OC | -33.2% | -14.5%
64 | O=C(NC1CCCCC1)C(c1ccc(F)cc1)N(CCCN1CCOCC1)C(=O)c1ccc(CN2CCOCC2)o1 (stereo not given) | -0.03% | 3.53%
65 | CC1CN(c2nc3ccccc3nc2SCC(=O)Nc2cccc(C(F)(F)F)c2)CC(C)O1 (stereo not given) | -15.1% | 5.85%
